Here are results for 40 molecules from PubChem BioAssay (Tox21).

Molecules are shown by their SMILES. Results filed as inconclusive are left out. Active and inactive are the calls of the source. The call rests on the fitted dose curve; in most records, active means well fitted activation curve with a large enough effect in the signal ratio in the repeat runs (not every such curve was filed as active); inconclusive means weak or mixed curves; inactive means flat fitted curve, though single readings scatter; the % refers to the signal ratio.
On the % scale 0 is the no-effect control and ±100 the full control effect.

This assay is described as follows: qHTS assay to identify small molecule agonists of H2AX (AID 1224845). Conditions: CHO-K1 phospho-H2AX Ser139 HTRF, 3 h; series mostly up to 154 µM; activation (H2AX phosphorylation): at the top concentration. The source says: National Center for Advancing Translational Sciences [NCATS]
NIH Chemical Genomics Center [NCGC]
U.S. Environmental Protection Agency [EPA]
National Institutes of Environmental Health Sciences [NIEHS]
National Toxicology Program [NTP]
U.S. Food and Drug Administration [FDA]
HTRF phospho-H2AX (Ser139) assay (Cisbio Bioassays, US) enables the quantitative detection of the histone variant H2AX when phosphorylated on serine 139. When double-stranded DNA breaks, either by ionizing radiation or endogenous physiological processes, H2AX becomes phosphorylated at Ser139. This phospho-Ser139 serves as a sensitive biomarker for the detection of such breaks, localizing the site of DNA repair. So, HTRF phospho-H2AX Ser139 is a pertinent assay to study genome stability, the cell cycle, DNA repair, and it serves as a biomarker for cancer, and to understand aging. Wild type CHO-K1 cells were used to identify the inducers of Phospho-H2AX Ser 139 from the Tox21 10K compound collections.
Tox21 Assay Protocol Summary:
The CHO-K1 cells suspended in culture medium containing 10% FBS were dispensed at 1000 cells/ 3 ul/well in 1536-well white wall/solid bottom plates (Greiner Bio-One North America, NC) using a Multidrop Combi (Thermo Fisher Scientific Inc., Waltham, MA). After the assay plates were incubated at 37C overnight, 23 nl of compounds at 15 concentrations (from 5-48 columns) or positive control (from 1 to 4 columns) were transferred to the assay plates using a Pintool station (Wako, San Diego, CA) into each well resulting in a final DMSO concentration of 0.76%. After 3hr incubation at 37C, 1 uL/well Supplemented Lysis buffer (diluted 100 fold blocking reagent in lysis buffer) (HTRF Phospho-H2A.X (S139) Assay kit from Cisbio US Inc., Bedford, MA) was added using a Flying Reagent Dispenser (FRD) (Aurora Discovery, CA). After 10sec spin at 1000 rpm in a plate centrifuge, the assay plates were incubated at room temperature for 30 min. Then followed by the addition of 1 uL/well detection buffer (containing a mixture of two antibodies, one labeled with cryptate, Anti pH2AX (S139)-K and another labeled with d2, Anti H2AX-d2) using FRD. After incubation at room temperature for 24 hr, the time resolved fluorescence at excitation 320 nm and emissions at 665 nm and 620 nm was measured using an Envision plate reader (PerkinElmer, Waltham, MA).
(In qHTS, concentration-response curves come from the screen itself.)
With `CCOC(=O)c1ccc(NC(=O)CN2CCCCC2)cc1`, the “activation (H2AX phosphorylation)” value was -0.0769% [at 70.9 µM] (inactive).
For the molecule `O=[N+]([O-])c1ccc2ncccc2c1`, the “activation (H2AX phosphorylation)” value was -0.566% (inactive).
Under `C/C(C=O)=C\c1ccccc1` stands 0.802% (inactive); under `CCCCCCCC/C=C\CCCCCCCC(=O)OCCO`, -0.691% (inactive); under `CC1=CC[C@@]23C[C@@H]1C(C)(C)[C@@H]2CC[C@H]3C`, -2.23% (inactive).
With `CC(C)OC(=O)c1ccccc1C(=O)OC(C)C` the figure was 2.49% (inactive); with `BrC(Br)C(Br)Br`, -0.296% (inactive); with `Cc1ccc(N(CC2=NCCN2)c2cccc(O)c2)cc1`, 0.0673% [at 70.9 µM] (inactive).
Under `O=NN(CCCl)C(=O)NCCCl` stands -0.331% [at 70.9 µM] (inactive); under `COC(=O)c1sccc1S(N)(=O)=O`, -2.26% (inactive).
Regarding `C[C@@H]1C[C@H]2[C@@H]3CCC4=CC(=O)C=C[C@]4(C)[C@@]3(F)[C@@H](O)C[C@]2(C)[C@@]1(O)C(=O)COP(=O)(O)O`, the “activation (H2AX phosphorylation)” value was -3.08% (inactive).
With `CCCCCCCC/C=C/C(=O)O` the figure was -0.996% [at 70.9 µM] (inactive); with `C=C(C)C(=O)OCCC(F)(F)C(F)(F)C(F)(F)C(F)(F)C(F)(F)C(F)(F)F`, 0.154% (inactive).
Under `C=Cc1ccc(OC(C)=O)cc1` stands 6.91% (inactive); under `O=CNNC=O`, -0.898% (inactive).
With `O=C(O)CN1C(=O)c2cccc3cccc(c23)C1=O` the figure was -4.01% [at 70.9 µM] (inactive); with `COc1ccc(-c2cc(C(F)F)nn2-c2ccc(S(N)(=O)=O)cc2)cc1F`, -0.569% [at 70.9 µM] (inactive).
For the molecule `COc1ccc(/C=C/C(=O)c2ccc(OC)cc2OC)cc1`, the “activation (H2AX phosphorylation)” value was -3.6% [at 70.9 µM] (inactive).
With `CC12CC3CC(C)(C1)CC(N)(C3)C2` the figure was 1.72% [at 70.9 µM] (inactive); with `C=CCOC(=O)COCCC(C)C`, -0.222% (inactive).
With `CCCCOC(=O)CCCCC(=O)OCCCC` the figure was 3.28% (inactive); with `COC1CCC=CO1` (stereo not given), 2.4% (inactive).
Under `CCCCCCCCCCCCCC(=O)OCC(O)CO` (stereo not given) stands -2.91% (inactive); under `CCCCCCCCCCCCCOS(=O)(=O)O`, -2.46% (inactive); under `CCNc1nc(N)nc(Cl)n1`, 0.716% (inactive).
As to `Cc1cc(CCCOc2c(C)cc(-c3noc(C(F)(F)F)n3)cc2C)on1`, the “activation (H2AX phosphorylation)” value was -1.94% [at 70.9 µM] (inactive).
Regarding `CSCC[C@H](NC(=O)[C@H](Cc1c[nH]c2ccccc12)NC(=O)CCNC(=O)OC(C)(C)C)C(=O)N[C@@H](CC(=O)O)C(=O)N[C@@H](Cc1ccccc1)C(N)=O`, the “activation (H2AX phosphorylation)” value is -3.62% [at 70.9 µM] (inactive).
As for `CC1C(C)(C)C2=C(C(=O)CCC2)C1(C)C` (stereo not given), the “activation (H2AX phosphorylation)” value is -1.61% (inactive).
With `CC(C)N(C)C` the figure was -0.735% (inactive).
As to `Cc1cccc(C)c1NC(=O)c1cc(S(N)(=O)=O)c(Cl)cc1O`, the “activation (H2AX phosphorylation)” value was 0.19% [at 70.9 µM] (inactive).
Under `CC(C)(O)CCc1ccccc1` stands -1.54% (inactive).
For `CCCCCCC(O)CCOC(C)=O` (stereo not given), the “activation (H2AX phosphorylation)” value was -0.176% [at 401 µM] (inactive).
With `NC(=O)CCCCC(N)=O` the figure was 0.241% (inactive); with `Cc1ccccc1S(N)(=O)=O`, -1.86% (inactive).
Under `CCN(CC)C(=O)N1CCN(C)CC1` stands -0.438% [at 70.9 µM] (inactive); under `OCC(CO)n1cnc(-c2ccc(F)cc2)c1-c1ccnc(Oc2ccccc2)n1`, -3.31% (inactive).
Under `CN1C(CSCC(F)(F)F)Nc2cc(Cl)c(S(N)(=O)=O)cc2S1(=O)=O` (stereo not given) stands -3.1% [at 70.9 µM] (inactive); under `COc1ccc(CCN(C)CCCN2CCc3cc(OC)c(OC)cc3CC2=O)cc1OC`, -0.164% [at 70.9 µM] (inactive).
As for `CC1=C2[C@@H]([C@H](C)CC[C@H]2/C=C(\C)C(=O)O)[C@H](O)C1`, the “activation (H2AX phosphorylation)” value was 0.294% (inactive).
Regarding `CN=C(N)NC(=O)Nc1c(C)cccc1C`, the “activation (H2AX phosphorylation)” value was 1.83% [at 70.9 µM] (inactive).
